Over roughly 2,000 compounds, “B-score” has its median near -0.0024; the highest 2% begin near 4. Many of the other results were omitted from the sample, so the highest values are more common in it than they were.
test system: Balamuthia mandrillaris (ATCC PRA-291) trophozoites, axenic culture; experiment: primary screen, b score; settings: 20 µM
How it was run: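 Trophozoites (3,000/well) in axenic medium exposed to library drugs at 20 µM in 0.2% DMSO for 72 h; viability by CellTiter Glo luminescence at 2, 4 and 8 h. Controls: vehicle and freeze-thaw amoeba lysate; B-score corrects row, column and edge effects.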

Row | Structure (SMILES) | B-score
1 | CN(C)CC/C=C1/c2ccccc2Sc2ccc(Cl)cc21 [285943-L2] | -0.683
2 | CCN(CC)CCOC(=O)C(c1ccccc1)c1ccccc1 | -1.55
3 | FC(F)(F)C(F)(F)C(F)(F)C(F)(F)C(F)(F)C(F)(F)C(F)(F)C(F)(F)Br | 1.01
4 | Cc1ccsc1/C=C/C1=NCCCN1C | 2.44
5 | CN1CCN(CC(=O)N2c3ccccc3C(=O)Nc3cccnc32)CC1 | -0.953
6 | C=C1CC[C@H](O)C/C1=C/C=C1\CCCC2(C)C1CCC2C(C)CCCC(C)C (stereo partly drawn) | -1.18
7 | O=c1oc2cc(O)ccc2s1 | 1.79
8 | C[C@@H]1CC[C@H]2[C@@H](C)C(=O)O[C@@H]3O[C@@]4(C)CC[C@@H]1[C@]32OO4 | 11.9
9 | CO[C@H]1O[C@@H]2O[C@@]3(C)CC[C@H]4[C@H](C)CC[C@@H]([C@H]1C)[C@@]24OO3 | 7.12
10 | C[C@@H]1CC[C@H]2[C@@H](C)C(O)O[C@@H]3O[C@@]4(C)CC[C@@H]1[C@]32OO4 (stereo partly drawn) | 8.14
11 | COC1O[C@@H]2O[C@@]3(C)CC[C@H]4[C@H](C)CC[C@@H]([C@H]1C)[C@@]24OO3 (stereo partly drawn) | -0.0904
12 | CC(=O)[C@H]1CC[C@H]2[C@@H]3CC=C4C[C@@H](OC(=O)CCC(=O)O)CC[C@]4(C)[C@H]3CC[C@]12C | -2.77
14 | C/N=C(\NC)NCc1ccccc1 | -0.109
15 | Cc1c(O)c(=O)ccn1C | -3.39
16 | O=C1CN2Cc3c(ccc(Cl)c3Cl)N=C2N1 | 1.87
17 | CCN(CC)CCOc1ccc(/C(=C(\Cl)c2ccccc2)c2ccccc2)cc1 | -1.4
18 | CC(=O)OC(C)C[N+](C)(C)C (stereo not drawn) | 1.98
19 | CCN1CCN(C(=O)NC(C(=O)N[C@@H]2C(=O)N3[C@@H]2SC(C)(C)[C@@H]3C(=O)O)c2ccccc2)C(=O)C1=O (stereo partly drawn) | 2.04
20 | C=C1c2cccc(O)c2C(O)=C2C(=O)[C@]3(O)C(O)=C(C(N)=O)C(=O)[C@@H](N(C)C)[C@@H]3[C@@H](O)[C@H]12 | -0.0267
21 | Oc1nc2ccccc2n1CCCN1CCC(n2c(O)nc3cc(Cl)ccc32)CC1 | -1.5
22 | C[C@H](COc1ccccc1)N[C@H](C)[C@H](O)c1ccc(O)cc1 | 0.0782

Row | Structure (SMILES) | B-score
23 | NC[C@@H]1O[C@H](O[C@H]2[C@@H](O)[C@H](O[C@@H]3[C@@H](O)[C@H](N)C[C@H](N)[C@H]3O[C@H]3O[C@H](CN)[C@@H](O)[C@H](O)[C@H]3N)O[C@@H]2CO)[C@H](N)[C@@H](O)[C@@H]1O | 1.53
24 | CC#C[C@]1(O)CCC2C3CCC4=CC(=O)CCC4=C3[C@@H](c3ccc(N(C)C)cc3)C[C@@]21C (stereo partly drawn) | 2.28
25 | CN1CCC(=C2c3ccccc3CCc3sccc32)CC1 | -0.3
26 | CC(=O)OCC(CCn1cnc2cnc(N)nc21)COC(C)=O | 0.28
27 | CCC(=O)Oc1ccc2c(c1)CC[C@@H]1[C@@H]2CC[C@]2(C)[C@@H](OC(=O)CC)CC[C@@H]12 | -3.91
28 | Clc1ccc(Cn2c(CN3CCCC3)nc3ccccc32)cc1 | 0.738
29 | COc1ccc(CCN2CCC(Nc3nc4ccccc4n3Cc3ccc(F)cc3)CC2)cc1 | -0.484
30 | Cc1nc2ccccc2n1Cc1ccc(Cl)cc1 | 6.45
31 | CCOC(=O)C1=C[C@@H](OC(CC)CC)[C@H](NC(C)=O)[C@@H](N)C1 | -0.221
32 | Cc1c(-c2cnccn2)ssc1=S | 1.58
33 | Cc1c(NC(C)C)c(=O)n(-c2ccccc2)n1C | -2.14
34 | Cc1c(NC(=O)c2cccnc2)c(=O)n(-c2ccccc2)n1C | 12.5
35 | Cc1c(N(C)C)c(=O)n(-c2ccccc2)n1C | 2.34
36 | CNC[C@H](O)[C@@H](O)[C@H](O)[C@H](O)CO [757068-L2] | 1.95
37 | C[C@]1(Cn2ccnn2)C(C(=O)O)N2C(=O)CC2S1(=O)=O (stereo partly drawn) | -2.49
38 | OC(CCN1CCCCC1)(c1ccccc1)C1CCCCC1 (stereo not drawn) | 0.407
39 | COc1c(N2CCNC(C)C2)c(F)cc2c(=O)c(C(=O)O)cn(C3CC3)c12 (stereo not drawn) | 0.0884
40 | C[C@@H]1CN(c2c(F)c(F)c3c(=O)c(C(=O)O)cn(C4CC4)c3c2F)C[C@H](C)N1 | -1.44
41 | C[n+]1c2cc(N)ccc2cc2ccc(N)cc21 | 20.4
42 | Nc1ccc2cc3ccc(N)cc3nc2c1 | 1.36
43 | CC[n+]1c(-c2ccccc2)c2cc(N)ccc2c2ccc(N)cc21 | 3.74
44 | O=C(O)/C=C/C(=O)O | 0.597

Row | Structure (SMILES) | B-score
45 | CCCCCCCCCCCCCCCC(=O)OC/C=C(C)/C=C/C=C(C)/C=C/C1=C(C)CCCC1(C)C | -0.008
46 | O=C(CCCN1CC=C(n2c(O)nc3ccccc32)CC1)c1ccc(F)cc1 | -6.32
47 | CCCc1cc(C(N)=S)ccn1 | 3.08
48 | O=C(O)[C@H](O)[C@@H](O)[C@H](O)[C@H](O)CO | 0.99
49 | N=C(N)c1ccc(OCCCCCOc2ccc(C(=N)N)cc2)cc1 | 15.2
50 | CCCCOc1ccc(C(=O)CCN2CCCCC2)cc1 [130801-L6] | -2.14
51 | CCCCOc1ccc(C(=O)CCN2CCCCC2)cc1 [130801-L5] | -1.2
52 | CC(C)(O/N=C(\C(=O)N[C@@H]1C(=O)N2C(C(=O)O)=C(C[n+]3ccccc3)CS[C@H]12)c1csc(N)n1)C(=O)O | 1.87
53 | CN[C@H](CC(C)C)C(=O)N[C@H]1C(=O)N[C@@H](CC(N)=O)C(=O)N[C@H]2C(=O)N[C@H]3C(=O)N[C@H](C(=O)N[C@H](C(=O)O)c4cc(O)cc(O)c4-c4cc3ccc4O)[C@H](O)c3ccc(c(Cl)c3)Oc3cc2cc(c3O[C@@H]2O[C@H](CO)[C@@H](O)[C@H](O)[C@H]2O[C@H]2C[C@](C)(N)[C@H](O)[C@H](C)O2)Oc2ccc(cc2Cl)[C@H]1O | -0.857
54 | Oc1ccc2c3c1O[C@H]1[C@@H](O)CC[C@@]4(O)[C@@H](C2)N(CC2CCC2)CC[C@]314 | 0.0386
55 | CN1CCC(=C2c3ccccc3Sc3ccccc32)CC1 | -1.07
56 | CN/C(=C\[N+](=O)[O-])NCCSCc1ccc(CN(C)C)o1 | 14.6
57 | CN/C(=C/[N+](=O)[O-])NCCSCc1ccc(CN(C)C)o1 | -2.02
58 | CN/C(=C\[N+](=O)[O-])NCCSCc1csc(CN(C)C)n1 | -0.177
59 | COC(=O)/C=C/C(=O)OC | 1.25
60 | COc1cc(NS(=O)(=O)c2ccc(N)cc2)ncn1 | 3.08
61 | Nc1ccc(S(=O)(=O)Nc2ccc(Cl)nn2)cc1 | 1.1
62 | COc1ccc(NS(=O)(=O)c2ccc(N)cc2)nn1 | 4.49
63 | CNC[C@H](O)[C@@H](O)[C@H](O)[C@H](O)CO [757068-L1] | -0.164
64 | Cc1scc2c1N(C(=O)CN1CCN(C)CC1)c1ccccc1NC2=O | -4.76
65 | N#Cc1nn(-c2c(Cl)cc(C(F)(F)F)cc2Cl)c(N)c1S(=O)C(F)(F)F (stereo not drawn) | 0.119
66 | OC[C@@H]1CC[C@H](n2cnc3c(O)ncnc32)O1 | 0.384

Row | Structure (SMILES) | B-score
67 | C#C[C@]1(O)CC[C@H]2[C@@H]3CCC4=CC(=O)CC[C@@H]4[C@H]3CC[C@@]21C | 5.5
68 | C#C[C@]1(O)CCC2C3CCC4=CC(=O)CC[C@@H]4C3CCC21CC (stereo partly drawn) | -1.87
69 | C#C[C@]1(O)CCC2C3CCC4=CC(=O)CC[C@@H]4C3CC[C@@]21C (stereo partly drawn) | 0.0185
70 | CO/N=C(\C(=O)N[C@@H]1C(=O)N2C(C(=O)O)=C(CSc3nc(=O)c(=O)[nH]n3C)CS[C@H]12)c1csc(N)n1 | -0.496
71 | CC(C[N+](C)(C)C)OC(N)=O (stereo not drawn) | 1.72
72 | CC(=O)[C@H]1CCC2C3CC=C4C[C@@H](O)CC[C@]4(C)C3CC[C@@]21C (stereo partly drawn) | -1.35
73 | N=C(N)c1ccc(N=NNc2ccc(C(=N)N)cc2)cc1 | 9.37
74 | Nc1c2ccccc2nc2ccccc12 | -0.407
75 | CC(=O)c1ccc2c(c1)N(CCCN(C)C)c1ccccc1S2 | 0.888
76 | COc1cc(C(=O)NCCCCCC(=O)O)cc(OC)c1OC | -2.61
77 | CC1=C(/C=C/C(C)=C/C=C/C(C)=C\C(=O)O)C(C)(C)CCC1 | 1.46
78 | NC(=O)c1cc[n+](CC2=C(C(=O)O)N3C(=O)[C@@H](NC(=O)Cc4cccs4)[C@H]3SC2)cc1 | 0.071
79 | CC(C)N1CCN(c2ccc(OC[C@H]3CO[C@](Cn4cncn4)(c4ccc(Cl)cc4Cl)O3)cc2)CC1 | 2.03
80 | CCC(C)n1ncn(-c2ccc(N3CCN(c4ccc(OCC5COC(Cn6cncn6)(c6ccc(Cl)cc6Cl)O5)cc4)CC3)cc2)c1=O (stereo not drawn) | -1.07
81 | CCC(C)n1ncn(-c2ccc(N3CCN(c4ccc(OC[C@H]5CO[C@](Cn6cncn6)(c6ccc(Cl)cc6Cl)O5)cc4)CC3)cc2)c1=O (stereo partly drawn) | 5.45
82 | O=c1[nH]c(=O)c2ccccc2o1 | 1.88
83 | C(=C\c1ccccc1)/CN1CCN(C(c2ccccc2)c2ccccc2)CC1 [255681-L2] | 0.414
84 | Cc1cn[nH]c1 [285621-L4] | 2.94
85 | Cc1cc(-c2ccc(/N=N/c3ccc4c(S(=O)(=O)O)cc(S(=O)(=O)O)c(N)c4c3O)c(C)c2)ccc1/N=N/c1ccc2c(S(=O)(=O)O)cc(S(=O)(=O)O)c(N)c2c1O | 11
86 | CN(C)CC(c1ccc(O)cc1)C1(O)CCCCC1 (stereo not drawn) | -2.24
87 | Nc1nc(O)c2nc(CNc3ccc(C(=O)N[C@@H](CCC(=O)O)C(=O)O)cc3)cnc2n1 [131189-L3] | -0.599

Reference: paper PMC6212833
